Laboratory results as given in PMC7862700, “An all-to-all approach to the identification of sequence-specific readers for epigenetic DNA modifications on cytosine”.

Columns and labels:
Assay in all cases: DAPPL (digital affinity profiling via proximity ligation, sequencing); 10 mM Tris-HCl pH 7.5, 50 mM NaCl, 1 mM DTT, 4% glycerol, room temperature, 30 min; GST-TFs on glutathione beads, 16-mer random dsDNA library, 0.1% formaldehyde crosslink after washing; high values mean tight binding
Conditions in all cases: protein: recombinant; tags: N-terminal GST; dsDNA, one strand shown
FEV = target: T1, FEV (Homo sapiens, UniProt Q99581 1-238)
T1 sequence: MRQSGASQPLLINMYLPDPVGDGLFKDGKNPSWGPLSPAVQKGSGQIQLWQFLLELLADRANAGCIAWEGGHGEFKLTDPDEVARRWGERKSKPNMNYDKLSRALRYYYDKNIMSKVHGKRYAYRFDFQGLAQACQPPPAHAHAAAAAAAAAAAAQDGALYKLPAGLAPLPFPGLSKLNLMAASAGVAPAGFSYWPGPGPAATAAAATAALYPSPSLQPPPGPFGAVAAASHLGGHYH
In short: (§1)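 The binding signal reported is, for every hexamer, its read frequency for a factor over its read frequency for the tag-only sample. Reads came from pools of yeast-expressed, GST-fused human transcription factors on glutathione beads, barcoded with DNA and mixed with that sample, which were incubated with 200 nmole of a random double-stranded 16-mer DNA library in Tris/NaCl/DTT/glycerol buffer at room temperature for 30 min. After washing, the pools were crosslinked with 0.1% formaldehyde, proximity-ligated with BsaI/T4 ligase for 1 h at 37 °C, PCR-amplified and sequenced on an Illumina NextSeq500.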

ETV5 = ETV5 (Homo sapiens, UniProt P41161 1-510)
In short: as §1

SPIC = target: T2, SPIC (Homo sapiens, UniProt Q8N5J4 1-248)
T2 sequence: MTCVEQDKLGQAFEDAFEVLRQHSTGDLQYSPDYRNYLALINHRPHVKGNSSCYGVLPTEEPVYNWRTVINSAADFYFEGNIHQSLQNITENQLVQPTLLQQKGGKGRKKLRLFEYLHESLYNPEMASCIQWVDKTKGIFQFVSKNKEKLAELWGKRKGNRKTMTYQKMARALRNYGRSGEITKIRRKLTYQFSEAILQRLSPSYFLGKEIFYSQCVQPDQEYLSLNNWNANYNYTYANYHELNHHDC
In short: as §1

ELF4 = ELF4 (Homo sapiens, UniProt Q99607 1-663)
In short: as §1

ELK4 = target: T3, ELK4 (Homo sapiens, UniProt P28324-2 1-405)
T3 sequence: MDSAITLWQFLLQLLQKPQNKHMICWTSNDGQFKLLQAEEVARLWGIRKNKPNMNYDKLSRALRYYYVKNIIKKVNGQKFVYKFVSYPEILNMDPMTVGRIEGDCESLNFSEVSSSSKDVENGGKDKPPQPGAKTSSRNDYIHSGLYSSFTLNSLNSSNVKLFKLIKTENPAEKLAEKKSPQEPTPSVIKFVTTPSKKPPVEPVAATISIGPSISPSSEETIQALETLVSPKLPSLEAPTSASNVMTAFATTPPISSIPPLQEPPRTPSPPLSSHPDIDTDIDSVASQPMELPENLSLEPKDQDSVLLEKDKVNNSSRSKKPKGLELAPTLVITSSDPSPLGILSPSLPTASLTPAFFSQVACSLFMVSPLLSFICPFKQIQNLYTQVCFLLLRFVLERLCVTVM
In short: as §1

ETV2 = target: T4, ETV2 (Homo sapiens, UniProt O00321 1-342)
T4 sequence: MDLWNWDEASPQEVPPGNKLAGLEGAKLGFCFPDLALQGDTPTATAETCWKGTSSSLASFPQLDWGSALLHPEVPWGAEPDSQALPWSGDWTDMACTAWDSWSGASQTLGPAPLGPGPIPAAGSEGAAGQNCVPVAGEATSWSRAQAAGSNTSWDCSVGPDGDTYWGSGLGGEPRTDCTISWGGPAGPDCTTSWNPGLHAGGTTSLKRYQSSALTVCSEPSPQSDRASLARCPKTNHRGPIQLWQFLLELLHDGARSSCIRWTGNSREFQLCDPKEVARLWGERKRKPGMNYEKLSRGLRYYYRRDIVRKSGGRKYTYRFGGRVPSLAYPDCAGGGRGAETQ
In short: as §1

ELF3 = target: T5, ELF3 (Homo sapiens, UniProt P78545 1-371)
T5 sequence: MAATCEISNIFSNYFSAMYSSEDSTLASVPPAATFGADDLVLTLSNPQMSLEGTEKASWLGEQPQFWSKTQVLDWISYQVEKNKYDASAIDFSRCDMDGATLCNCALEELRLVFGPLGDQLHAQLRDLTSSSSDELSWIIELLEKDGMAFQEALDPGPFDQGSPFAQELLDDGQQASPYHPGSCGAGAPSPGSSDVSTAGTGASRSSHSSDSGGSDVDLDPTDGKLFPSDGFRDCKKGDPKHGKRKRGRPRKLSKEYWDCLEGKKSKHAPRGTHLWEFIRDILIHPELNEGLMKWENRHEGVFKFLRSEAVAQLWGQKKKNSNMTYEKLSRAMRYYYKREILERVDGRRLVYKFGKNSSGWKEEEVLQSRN
In short: as §1

ETV1 = ETV1 (Homo sapiens, UniProt P50549 1-477)
In short: as §1

ERF = target: T6, ERF (Homo sapiens, UniProt P50548 1-548)
T6 sequence: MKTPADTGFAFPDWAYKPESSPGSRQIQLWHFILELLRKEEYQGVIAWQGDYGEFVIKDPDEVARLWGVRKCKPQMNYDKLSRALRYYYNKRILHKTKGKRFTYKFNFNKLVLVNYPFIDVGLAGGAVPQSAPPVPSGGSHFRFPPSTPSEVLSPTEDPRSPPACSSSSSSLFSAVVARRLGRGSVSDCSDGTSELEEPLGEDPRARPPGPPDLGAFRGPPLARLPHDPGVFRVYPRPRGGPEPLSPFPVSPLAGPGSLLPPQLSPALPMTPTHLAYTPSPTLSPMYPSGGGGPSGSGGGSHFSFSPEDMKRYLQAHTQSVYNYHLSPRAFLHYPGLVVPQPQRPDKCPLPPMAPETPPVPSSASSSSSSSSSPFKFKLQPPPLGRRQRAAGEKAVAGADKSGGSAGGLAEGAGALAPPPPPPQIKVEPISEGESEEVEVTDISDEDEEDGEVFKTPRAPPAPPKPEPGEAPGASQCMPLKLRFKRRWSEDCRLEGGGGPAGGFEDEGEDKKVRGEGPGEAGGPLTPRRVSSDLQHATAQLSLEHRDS
In short: as §1

ETV3L = target: T7, ETV3L (Homo sapiens, UniProt Q6ZN32 1-361)
T7 sequence: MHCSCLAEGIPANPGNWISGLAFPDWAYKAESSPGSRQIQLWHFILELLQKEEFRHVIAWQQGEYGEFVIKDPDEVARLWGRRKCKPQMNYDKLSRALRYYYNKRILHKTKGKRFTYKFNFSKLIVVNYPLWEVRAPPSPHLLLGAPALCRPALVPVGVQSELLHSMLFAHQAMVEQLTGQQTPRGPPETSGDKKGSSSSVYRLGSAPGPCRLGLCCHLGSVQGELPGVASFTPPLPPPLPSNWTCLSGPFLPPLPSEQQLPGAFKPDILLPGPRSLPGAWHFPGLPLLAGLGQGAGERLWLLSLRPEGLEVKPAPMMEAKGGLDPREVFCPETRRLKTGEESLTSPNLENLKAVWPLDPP
In short: as §1

ETS2 = target: T8, ETS2 (Homo sapiens, UniProt P15036 1-469)
T8 sequence: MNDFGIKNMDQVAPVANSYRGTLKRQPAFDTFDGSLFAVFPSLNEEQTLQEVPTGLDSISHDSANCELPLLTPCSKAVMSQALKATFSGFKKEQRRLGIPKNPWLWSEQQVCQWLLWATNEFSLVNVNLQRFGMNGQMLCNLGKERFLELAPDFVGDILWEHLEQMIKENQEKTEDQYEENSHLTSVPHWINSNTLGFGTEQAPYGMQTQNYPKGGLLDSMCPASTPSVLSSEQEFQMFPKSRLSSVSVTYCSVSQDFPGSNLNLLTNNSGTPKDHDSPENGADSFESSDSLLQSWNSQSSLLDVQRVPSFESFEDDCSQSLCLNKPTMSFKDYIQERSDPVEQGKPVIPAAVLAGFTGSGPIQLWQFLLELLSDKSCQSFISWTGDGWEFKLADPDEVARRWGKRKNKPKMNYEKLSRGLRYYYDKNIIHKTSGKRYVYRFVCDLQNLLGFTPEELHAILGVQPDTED
In short: as §1

SPDEF = target: T9, SPDEF (Homo sapiens, UniProt O95238 1-335)
T9 sequence: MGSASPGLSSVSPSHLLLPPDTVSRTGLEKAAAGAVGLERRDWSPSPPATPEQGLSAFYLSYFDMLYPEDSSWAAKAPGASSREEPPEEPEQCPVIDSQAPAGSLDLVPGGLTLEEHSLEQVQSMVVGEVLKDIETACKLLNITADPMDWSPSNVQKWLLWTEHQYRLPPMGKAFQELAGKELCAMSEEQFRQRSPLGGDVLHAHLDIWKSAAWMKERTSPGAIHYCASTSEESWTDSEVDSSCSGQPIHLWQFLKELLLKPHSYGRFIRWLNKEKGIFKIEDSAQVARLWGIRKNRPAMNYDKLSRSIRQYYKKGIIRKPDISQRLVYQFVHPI
In short: as §1

ETV7 = target: T10, ETV7 (Homo sapiens, UniProt Q9Y603 1-341)
T10 sequence: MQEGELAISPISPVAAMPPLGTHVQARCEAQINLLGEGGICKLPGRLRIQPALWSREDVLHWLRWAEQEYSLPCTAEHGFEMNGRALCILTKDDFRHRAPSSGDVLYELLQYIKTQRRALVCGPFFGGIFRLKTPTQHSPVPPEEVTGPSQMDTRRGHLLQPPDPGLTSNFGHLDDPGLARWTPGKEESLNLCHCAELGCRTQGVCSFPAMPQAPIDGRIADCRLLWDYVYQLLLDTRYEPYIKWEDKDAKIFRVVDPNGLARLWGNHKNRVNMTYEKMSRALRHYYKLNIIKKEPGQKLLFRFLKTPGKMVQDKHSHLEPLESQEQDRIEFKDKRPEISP
In short: as §1

ELF5 = target: T11, ELF5 (Homo sapiens, UniProt Q9UKW6-2 1-255)
T11 sequence: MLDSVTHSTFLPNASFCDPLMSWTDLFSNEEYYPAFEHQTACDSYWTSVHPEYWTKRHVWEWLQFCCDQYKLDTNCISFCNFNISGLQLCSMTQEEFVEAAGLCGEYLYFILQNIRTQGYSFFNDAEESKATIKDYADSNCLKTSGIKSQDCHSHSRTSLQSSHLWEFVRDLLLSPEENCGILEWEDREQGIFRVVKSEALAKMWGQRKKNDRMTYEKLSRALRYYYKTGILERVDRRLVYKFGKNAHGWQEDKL
In short: as §1

ETV3 = target: T12, ETV3 (Homo sapiens, UniProt P41162-2 1-143)
T12 sequence: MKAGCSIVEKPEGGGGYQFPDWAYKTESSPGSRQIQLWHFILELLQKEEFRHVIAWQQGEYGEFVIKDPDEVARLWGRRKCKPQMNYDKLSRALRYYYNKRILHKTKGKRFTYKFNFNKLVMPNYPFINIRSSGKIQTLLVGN
In short: as §1

ETV6 = ETV6 (Homo sapiens, UniProt P41212 1-452)
In short: as §1

Chain of ETV1 (P50549 whole entry): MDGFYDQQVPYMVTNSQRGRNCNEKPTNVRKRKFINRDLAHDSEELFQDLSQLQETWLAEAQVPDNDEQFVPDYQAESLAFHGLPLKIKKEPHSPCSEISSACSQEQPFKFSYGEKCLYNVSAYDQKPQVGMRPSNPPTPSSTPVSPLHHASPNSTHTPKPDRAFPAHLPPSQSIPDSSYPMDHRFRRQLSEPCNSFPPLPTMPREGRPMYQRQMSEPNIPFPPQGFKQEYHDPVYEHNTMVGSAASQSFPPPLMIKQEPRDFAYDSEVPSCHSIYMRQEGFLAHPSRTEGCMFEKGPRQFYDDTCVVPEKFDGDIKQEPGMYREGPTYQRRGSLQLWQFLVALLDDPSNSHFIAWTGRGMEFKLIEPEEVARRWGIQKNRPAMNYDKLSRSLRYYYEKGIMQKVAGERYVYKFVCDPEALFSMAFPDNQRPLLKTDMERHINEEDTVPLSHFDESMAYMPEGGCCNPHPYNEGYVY
Chain of ELF4 (Q99607 whole entry): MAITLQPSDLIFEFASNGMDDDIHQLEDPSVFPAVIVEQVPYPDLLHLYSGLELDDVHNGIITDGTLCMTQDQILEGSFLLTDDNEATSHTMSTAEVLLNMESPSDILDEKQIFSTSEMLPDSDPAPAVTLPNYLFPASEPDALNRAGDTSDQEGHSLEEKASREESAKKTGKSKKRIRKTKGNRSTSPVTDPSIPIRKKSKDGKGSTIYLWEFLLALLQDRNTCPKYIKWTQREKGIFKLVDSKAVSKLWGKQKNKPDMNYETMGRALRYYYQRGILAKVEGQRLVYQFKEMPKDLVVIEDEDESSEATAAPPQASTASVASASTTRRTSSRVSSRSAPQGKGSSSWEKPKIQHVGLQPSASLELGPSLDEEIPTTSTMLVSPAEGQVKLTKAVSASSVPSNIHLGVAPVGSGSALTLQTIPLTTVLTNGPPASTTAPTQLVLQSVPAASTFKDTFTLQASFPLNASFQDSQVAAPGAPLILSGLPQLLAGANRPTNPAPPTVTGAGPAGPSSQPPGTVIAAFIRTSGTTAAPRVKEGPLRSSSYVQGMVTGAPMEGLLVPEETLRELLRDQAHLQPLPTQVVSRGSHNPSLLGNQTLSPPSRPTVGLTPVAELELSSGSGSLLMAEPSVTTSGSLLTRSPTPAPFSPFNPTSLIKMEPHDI
Chain of ETV6 (P41212 whole entry): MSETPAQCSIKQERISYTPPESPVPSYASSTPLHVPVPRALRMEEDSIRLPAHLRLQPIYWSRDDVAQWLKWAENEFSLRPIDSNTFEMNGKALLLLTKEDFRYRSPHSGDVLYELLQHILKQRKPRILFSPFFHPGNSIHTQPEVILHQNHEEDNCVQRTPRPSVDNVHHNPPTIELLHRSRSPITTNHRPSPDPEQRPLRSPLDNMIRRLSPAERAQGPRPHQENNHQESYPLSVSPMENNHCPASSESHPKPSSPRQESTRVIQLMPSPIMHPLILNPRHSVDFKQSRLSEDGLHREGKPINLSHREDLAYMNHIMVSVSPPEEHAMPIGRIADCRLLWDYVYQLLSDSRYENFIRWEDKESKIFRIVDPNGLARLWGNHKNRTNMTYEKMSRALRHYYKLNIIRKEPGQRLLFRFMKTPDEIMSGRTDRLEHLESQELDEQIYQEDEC
Chain of ETV5 (P41161 whole entry): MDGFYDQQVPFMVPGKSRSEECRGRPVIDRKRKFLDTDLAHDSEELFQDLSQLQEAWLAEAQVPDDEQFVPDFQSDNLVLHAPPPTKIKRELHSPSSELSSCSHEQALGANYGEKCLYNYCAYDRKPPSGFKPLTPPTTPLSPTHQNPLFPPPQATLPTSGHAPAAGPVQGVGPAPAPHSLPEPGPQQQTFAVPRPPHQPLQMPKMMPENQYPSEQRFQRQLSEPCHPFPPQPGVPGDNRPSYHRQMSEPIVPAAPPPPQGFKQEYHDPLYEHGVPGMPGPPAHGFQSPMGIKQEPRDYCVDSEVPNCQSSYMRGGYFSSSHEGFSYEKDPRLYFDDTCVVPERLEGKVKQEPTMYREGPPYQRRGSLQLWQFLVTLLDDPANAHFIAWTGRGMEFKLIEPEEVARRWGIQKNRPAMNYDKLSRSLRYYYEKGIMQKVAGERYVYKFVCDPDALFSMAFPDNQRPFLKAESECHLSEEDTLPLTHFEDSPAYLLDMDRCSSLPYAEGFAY

Row | Sequence | binding signal (FEV) | binding signal (ETV5) | binding signal (SPIC) | binding signal (ELF4) | binding signal (ELK4) | binding signal (ETV2) | binding signal (ELF3) | binding signal (ETV1) | binding signal (ERF) | binding signal (ETV3L) | binding signal (ETS2) | binding signal (SPDEF) | binding signal (ETV7) | binding signal (ELF5) | binding signal (ETV3) | binding signal (ETV6)
1 | CACTCA | 1.16 fold enrichment (6-mer frequency, TF over GST control) | 1.09 fold enrichment (6-mer frequency, TF over GST control) | 1.3 fold enrichment (6-mer frequency, TF over GST control) | 1.18 fold enrichment (6-mer frequency, TF over GST control) | 1.17 fold enrichment (6-mer frequency, TF over GST control) | 1.27 fold enrichment (6-mer frequency, TF over GST control) | 1.17 fold enrichment (6-mer frequency, TF over GST control) | 1.1 fold enrichment (6-mer frequency, TF over GST control) | 1.2 fold enrichment (6-mer frequency, TF over GST control) | 1.11 fold enrichment (6-mer frequency, TF over GST control) | 1.16 fold enrichment (6-mer frequency, TF over GST control) | 1.14 fold enrichment (6-mer frequency, TF over GST control) | 1.21 fold enrichment (6-mer frequency, TF over GST control) | 1.12 fold enrichment (6-mer frequency, TF over GST control) | 1.09 fold enrichment (6-mer frequency, TF over GST control) | 1.14 fold enrichment (6-mer frequency, TF over GST control)
2 | CGGTTC | 1.42 fold enrichment (6-mer frequency, TF over GST control) | 1.31 fold enrichment (6-mer frequency, TF over GST control) | 1.2 fold enrichment (6-mer frequency, TF over GST control) | 1.19 fold enrichment (6-mer frequency, TF over GST control) | 1.29 fold enrichment (6-mer frequency, TF over GST control) | 1.39 fold enrichment (6-mer frequency, TF over GST control) | 1.33 fold enrichment (6-mer frequency, TF over GST control) | 1.39 fold enrichment (6-mer frequency, TF over GST control) | 1.21 fold enrichment (6-mer frequency, TF over GST control) | 1.17 fold enrichment (6-mer frequency, TF over GST control) | 1.21 fold enrichment (6-mer frequency, TF over GST control) | 1.63 fold enrichment (6-mer frequency, TF over GST control) | 1.17 fold enrichment (6-mer frequency, TF over GST control) | 1.33 fold enrichment (6-mer frequency, TF over GST control) | 1.3 fold enrichment (6-mer frequency, TF over GST control) | 1.4 fold enrichment (6-mer frequency, TF over GST control)
